Common to all, as to experiment: NCI-60 one-dose screen, 48 h (100 = growth as untreated, 0 = no growth, -100 = all killed)
What all share (conditions): 10 µM unless noted

In assay [1] the test system is HCT-15 colon.
In assay [2] the test system is HT29 colon.
Assay [3] relates to SNB-75 CNS.
Assay [4] relates to SNB-19 CNS.
For assay [5], the system named is U251 CNS.
Assay [6] has as its system PC-3 prostate.
In assay [7] the test system is SK-MEL-5 melanoma.
The test system of assay [8] is UACC-62 melanoma.
Assay [9] deals with LOX IMVI melanoma.
Assay [10] has as its system SK-MEL-28 melanoma.
For assay [11], the system named is SK-MEL-2 melanoma.
For assay [12], the system named is EKVX NSCLC.
Assay [13] relates to SN12C renal.
For assay [14], the system named is UO-31 renal.
Assay [15] has as its system TK-10 renal.
The subject of assay [16] is ACHN renal.
The test system of assay [17] is CAKI-1 renal.
The test system of assay [18] is CCRF-CEM leukemia.
In assay [19] the test system is MOLT-4 leukemia.

Here are results for 14 compounds from PubChem BioAssay (NCI).

The structures appear in SMILES notation. Compounds without any hit were thinned out: in the full panel of roughly 83,000, 20% have a hit.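 Results are percent growth after 48 hours of single-concentration exposure. 100 means growth as in untreated cells, lower positive values show inhibition; negative values down to -100 show cell death.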 A number with no mark means an inactive call. The source made the active and inactive calls. How the source made its calls: active means growth percent below 10; inactive means the rest.

Take `Cc1ccc(NC(=O)Cc2ccc(/C=C/C(=O)c3ncc[nH]3)cc2)cc1`: the growth is 11% in assay [1]; 9.43% (active) in assay [2]; 22.2% in assay [3]; 16.6% in assay [4]; 7.18% (active) in assay [5]; 53.3% in assay [6]. Further, the growth was 73.9% in [7]; 66.2% in assay [8]; 10.9% in [9]; 86.9% in assay [10]; 109% in assay [11]; 82.4% in assay [12]. The growth is 13.5% in [13]; 39.5% in assay [14]; 78.4% in assay [15]; 73.1% in assay [16]; 61.1% in [17]; 4.85% (active) in assay [18]. The growth in assay [19] was 23.5%.

Take `ClC1=C(Br)C(Br)(Br)C(=C(Br)Br)C1(Br)Br`: the growth in [1] is 79.2%; in assay [2], 82.5%; in assay [3], 96.6%; in assay [4], 93.9%; in [5], 94.5%; in assay [6], 82.8%. In addition, the growth in assay [7] is 92.6%; in assay [8], 81.2%; in [9], 77.9%; in [10], 102%; in assay [11], 110%; in assay [12], 111%. In addition, the growth in [13] is 95.5%; in assay [14] it was 71.7%; in [15] it was 80.4%; in [16], 78.6%; in [17], 61.3%; in assay [18], 25.1%. In addition, the growth in [19] was 74.5%.

Take `COc1cc(NC(C)CCCNC(=O)CCC(=O)NCCCNCCCCCCCCCCNCCCNC(=O)CCC(=O)NCCCC(C)Nc2cc(OC)cc3cccnc23)c2ncccc2c1` (stereo unspecified): the growth was 99.1% [8 µM] in [1]; 73.6% [8 µM] in [2]; 59.1% [8 µM] in assay [3]; 60.5% [8 µM] in [4]; 50.8% [8 µM] in assay [5]; 78.2% [8 µM] in assay [6]. Besides, the growth was 91% [8 µM] in assay [7]; 89.4% [8 µM] in [8]; 51.1% [8 µM] in [9]; 86.8% [8 µM] in assay [10]; 93.4% [8 µM] in assay [11]; 73.7% [8 µM] in assay [12]. Moreover, the growth was 41.3% [8 µM] in assay [13]; 96.3% [8 µM] in assay [14]; 100% [8 µM] in assay [15]; 96.7% [8 µM] in assay [16]; 97.3% [8 µM] in [17]; 66.6% [8 µM] in [18]. In addition, the growth in assay [19] is 76.8% [8 µM].

On to `O=C(O)c1ccc(-c2nn(-c3ccc(C(F)(F)F)cc3)cc2CNc2ccc(Oc3ccccc3)cc2)cc1`, for which the growth in assay [1] was 43.2%; in assay [2] it was 67%; in assay [3], 80.6%; in [4] it was 82.7%; in [5], 67%; in [6], 90.6%. The growth in assay [7] is 78.9%; in assay [8] it was 77.5%; in assay [9], 82.5%; in assay [10], 89.1%; in assay [11], 90%; in [12], 66.9%. For the same compound, the growth in [13] was 78.2%; in assay [14] it was 60.1%; in assay [15], 98.3%; in assay [16], 65.9%; in assay [17], 91.8%; in assay [18], 76.7%. The growth in assay [19] is 67.6%.

As for `COc1ccc(C(=O)c2cc(C)c(OC)c(C)c2)c(OC)c1N(C(=O)CCl)C(=O)CCl`, the growth in [1] was 4.71% (active); in assay [2], 3.24% (active); in [3], 45.2%; in assay [4], 11.9%; in assay [5] it was 16.1%; in assay [6], 13.1%. In addition, the growth in assay [7] is -9.39% (active); in assay [8] it was 24.5%; in [9], 14.1%; in assay [10], 54%; in [11], 27.8%; in [12] it was 51.7%. Moreover, the growth was 31.3% in assay [13]; 39.3% in assay [14]; 52.5% in assay [15]; 18.2% in assay [16]; 42% in assay [17]; 8.61% (active) in assay [18]. In addition, the growth in assay [19] was 13.2%.

As for `COc1cc(NC(C)CCCNC(=O)CCC(=O)NCCCNCCCCCCCCNCCCNC(=O)CCC(=O)NCCCC(C)Nc2cc(OC)cc3cccnc23)c2ncccc2c1` (stereo unspecified), the growth is 108% in [1]; 67.5% in assay [2]; 54.2% in [3]; 57.9% in [4]; 35.1% in assay [5]; 77.6% in assay [6]. For the same compound, the growth was 97.1% in assay [7]; 84.2% in assay [8]; 35.7% in assay [9]; 78.1% in assay [10]; 78.4% in [11]; 79.6% in assay [12]. Moreover, the growth in assay [13] is 42.9%; in assay [14], 91.4%; in [15] it was 82.6%; in [16] it was 88.9%; in assay [17], 95.1%; in assay [18], 58.9%. In assay [19], the growth is 76.4%.

As for `Cc1ccc(-n2cc(-c3ccccc3)c3c2N=NN2CCN=C32)cc1`, the growth in assay [1] is 101%; in assay [2], 110%; in assay [3] it was 72.1%; in assay [4] it was 92.2%; in [5] it was 99.1%; in assay [6], 86.4%. The growth in assay [7] was 99.1%; in assay [8], 82.3%; in [9] it was 97.7%; in assay [10], 109%; in assay [11], 103%; in assay [12], 87.5%. In addition, the growth in [13] was 96%; in [14], 74.5%; in assay [15] it was 141%; in assay [16], 105%; in [17] it was 68.7%; in assay [18] it was 101%. Moreover, in [19], the growth is 97.3%.

For `O=C1Nc2cc(-c3ccc(NC(=O)C4CC4)cc3)ccc2/C1=C/c1ccc[nH]1`, the growth was 94.7% in assay [1]; 101% in assay [2]; 94.5% in assay [3]; 94.7% in assay [4]; 84% in [5]; 104% in [6]. The growth is 98.6% in assay [7]; 110% in assay [8]; 95.1% in [9]; 119% in assay [10]; 109% in assay [11]; 47.6% in assay [12]. Besides, the growth in assay [13] is 97.8%; in [14] it was 80.2%; in assay [15], 115%; in [16], 106%; in assay [17], 102%; in assay [18], 98.7%. Further, the growth in assay [19] is 94.7%.

Take `COc1cc2c(=O)n(CCCN(C)C)c3c4cc5c(cc4ccc3c2cc1OC)OCO5`: the growth was 52.1% in [1]; 30.5% in assay [2]; 90.2% in [3]; 52.6% in assay [4]; 55.8% in assay [5]; 50.8% in [6]. Besides, the growth in assay [7] is 71%; in [8] it was 59.4%; in assay [9], 36.3%; in assay [10], 87.2%; in assay [11], 89%; in [12] it was 85%. In addition, the growth in assay [13] was 50.4%; in assay [14], 41.9%; in [15], 84.5%; in [16], 36.8%; in assay [17], 62%; in assay [18], 13.8%. In addition, in [19], the growth was -9.29% (active).

For `O=C(CCN1CCCC1)Nc1ccc2c(NCCc3ccccc3)c3ccccc3nc2c1`, the growth in assay [1] is 12%; in assay [2], 4.99% (active); in assay [3], -70.8% (active); in assay [4], -17.9% (active); in [5] it was -24% (active); in [6] it was -36% (active). Also, the growth in assay [7] is 11.2%; in assay [8], -55.1% (active); in [9], -68% (active); in [10] it was -17.4% (active); in assay [11], -58.8% (active); in assay [12], -4.89% (active). Further, the growth in assay [13] is -12.5% (active); in [14], -10.8% (active); in assay [15] it was 3.29% (active); in assay [16] it was 11%; in [17], 4.47% (active); in assay [18] it was -9.81% (active). The growth in assay [19] was -17.6% (active).

As to `CCN(Cc1ccccc1)c1ccc(C=O)cc1`, the growth was 91% in assay [1]; 107% in assay [2]; 82.1% in assay [3]; 99.2% in [4]; 92% in [5]; 75.3% in assay [6]. For the same compound, the growth was 98.9% in assay [7]; 85.2% in [8]; 91% in assay [9]; 115% in assay [10]; 98.3% in [11]; 106% in [12]. Also, the growth in assay [13] was 96.7%; in assay [14], 74.6%; in assay [15], 64.2%; in [16], 91.9%; in [17] it was 88%; in assay [18], 45.5%. Further, the growth in assay [19] is 97.2%.

Consider `O=C1Nc2cc(-c3cccc([N+](=O)[O-])c3)ccc2/C1=C/c1ccc[nH]1`, for which the growth in assay [1] is 28%; in assay [2], 91.1%; in [3] it was 64.6%; in assay [4], 101%; in assay [5], 98.8%; in assay [6], 86.8%. In addition, the growth in assay [7] was 70.3%; in assay [8] it was 83.9%; in assay [9] it was 90%; in assay [10], 106%; in assay [11], 88.1%; in assay [12] it was 29.8%. Besides, the growth was 101% in [13]; 68.6% in [14]; 65.6% in assay [15]; 92.3% in [16]; 80.9% in assay [17]; 91.5% in assay [18]. For the same compound, the growth in assay [19] was 97.4%.

As to `COc1cc2nc(-c3ccc(Cl)cc3)cc(OCCCN3CCC(O)CC3)c2cc1OC`, the growth in assay [1] was 19%; in [2], 16.8%; in assay [3], 39.6%; in assay [4] it was 73.4%; in assay [5], 54.5%; in assay [6], 41.7%. Also, the growth in assay [7] is -30% (active); in [8] it was -24.7% (active); in [9], -53.3% (active); in assay [10], 70%; in [11], 75.8%; in assay [12], 56.7%. Besides, the growth in assay [13] is 36.6%; in [14] it was 51.3%; in assay [15] it was 92.2%; in assay [16], 35.1%; in assay [17] it was -5.22% (active); in [18], 57.5%. In addition, the growth in assay [19] was 44.1%.

With `CCCCCCCCO/N=C\c1c2c(O)c3c(O)c(C)c4c(c3c1O)C(=O)C(C)(O/C=C\C(OC)C(C)C(OC(C)=O)C(C)C(O)C(C)C(O)C(C)/C=C\C=C(\C)C(=O)N2)O4` (stereo unspecified), the growth in assay [1] was 19.1%; in assay [2], 2.82% (active); in assay [3] it was 36%; in assay [4], 29.2%; in assay [5] it was 13.7%; in [6], 13.1%. The growth was 17.7% in assay [7]; 26.2% in [8]; 30.2% in [9]; 51.5% in assay [10]; -31.4% (active) in assay [11]; 22.5% in assay [12]. Besides, the growth in assay [13] was 21.8%; in assay [14], 17.7%; in assay [15] it was 30%; in [16], 25%; in assay [17] it was 13.1%; in [18], 19.8%. Further, the growth in assay [19] is 12.9%.
